Hits are enriched below; roughly 0.5% of the tested compounds scored in any of these assays.
phage Ecoli inh: E. coli growth loss with phage present; AID 651602; hit rate 0.26% among 360,000; inhibition, % at 11.9 µM; growth absorbance; in the data active = inhibition above about 11%
E coli growth-1: reduces bacterial viability in AddAB counter-screen; E. coli V3065 growth, OD600 absorbance, 18 h; inhibition, % at 11.9 µM; hit rate 0.27% among 330,000; AID 449728;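 active = inhibition above the campaign's mean inhibition across all tested compounds plus 3 SD, cut at about 9.9% in these data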;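 note: uninfected addAB+ strain grown without phage in ampicillin broth; 0% = DMSO wells and 100% = ciprofloxacin 0.95 µg/ml wells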
E coli growth-2: E. coli growth inhibition. hit rate 0.21% among 330,000. OD600 absorbance (no concentration beside the values). AID 1053175. Escherichia coli growth, OD600, 23 h; stronger effect = lower value;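 active = OD600 absorbance below the run mean of sample wells minus 3.6 SD, in any replicate, cut at about 0.56 in these data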
Tat export inh: E. coli Tat transport inhibition; inhibition, % at 10 µM; AID 488895; E. coli MC4100 TorA-mCherry Tat export, fluorescence; hit rate 0.036% among 340,000;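 active = mean replicate inhibition at least 50% and at least half of replicates individually reaching 50%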;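 note: exported cargo escapes ClpAP degradation while cytoplasmic cargo is degraded and loses fluorescence; 0% = median of neutral control wells and 100% = median of NaSCN control wells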
AddAB inh: less growth of phage-infected E. coli with AddAB; E. coli expressing H. pylori AddAB, absorbance growth; hit rate 0.29% among 330,000; inhibition, % at 11.9 µM; AID 435030; in the data active = inhibition above about 12%;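 note: 0% = vehicle wells of infected cells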
RecBCD conf: confirmation: growth loss of phage-infected RecBCD+ E. coli (RecBCD inhibitor screen). shares compounds with phage Ecoli inh. inhibition, % at 11.9 µM. E. coli V66 + T4 2- phage, growth OD. hit rate 45% among 890. AID 651982;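 active = mean inhibition over triplicates exceeding the hit threshold derived in the original primary screen, cut at about 11% in these data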
Ecoli viability: bacterial viability inhibition counter-screen for RecBCD; shares compounds with phage Ecoli inh; E. coli viability, absorbance (OD) growth; inhibition, % at 11.9 µM; hit rate 29% among 890; in the data active = inhibition above about 20%;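 note: E. coli strain V66 grown with compound alone and no phage infection; 0% = bacteria with DMSO vehicle only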
AddAB counter: growth loss of phage-infected AddAB E. coli, RecBCD counter-screen; shares compounds with phage Ecoli inh; E. coli expressing H. pylori AddAB + T4 phage, OD growth; gene 2 mutant T4, recBCD-deleted host; inhibition, % at 11.9 µM; hit rate 45% among 890; AID 651984;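 active = mean inhibition above the solvent-only control wells' mean plus 3 SD, cut at about 22% in these data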;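 note: higher means less bacterial growth from phage killing when AddAB is blocked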
Numbers without * were called inactive; ! = repeats disagree.

Screening S=C(NCc1ccc(Cl)cc1)Nc1ccccc1 returned phage Ecoli inh 5, E coli growth-1 0, E coli growth-2 0.67, Tat export inh -10 and AddAB inh 0.
`CC(C)CC(NC(=O)c1nc[nH]c1C(=O)NCC(=O)OC(C)(C)C)C(=O)OCc1ccccc1` (stereo unspecified) gave E coli growth-2 0.7.
For CCn1cc(C(=O)NCc2ccccc2)c(=O)c2cc(F)c(N3CCN(C(=O)c4ccco4)CC3)cc21 the results were phage Ecoli inh 1, E coli growth-1 6, E coli growth-2 0.56, Tat export inh 0 and AddAB inh 8.
For O=C(O)c1nn(CCSc2ccccc2F)c(=O)c2ccccc12 the results were phage Ecoli inh 37*, E coli growth-1 0, E coli growth-2 0.7, Tat export inh -4, AddAB inh -1, RecBCD conf -5, Ecoli viability -5 and AddAB counter 0.
COc1cccc(C2c3c(oc4ccccc4c3=O)C(=O)N2CCCN2CCOCC2)c1 (stereo unspecified) was read as phage Ecoli inh 15*, E coli growth-1 2, E coli growth-2 0.68, Tat export inh 29, AddAB inh 2, RecBCD conf -2, Ecoli viability -2 and AddAB counter -6.
For O=C(Nc1ccc(Cl)cn1)c1ccc([N+](=O)[O-])o1 the results were phage Ecoli inh 18*, E coli growth-2 0.5, Tat export inh -28, RecBCD conf 7, Ecoli viability 8 and AddAB counter 96*.
CCCCN1CC(Cc2ccccc2)C(CC(=O)NCc2ccc(OC)cc2)C1=O (stereo unspecified) was read as E coli growth-2 0.69.
For Oc1ccc(Cc2ccccc2)c2cccnc12 the results were phage Ecoli inh 15*, E coli growth-2 0.64, RecBCD conf 6, Ecoli viability 11 and AddAB counter 17.
`O=C1NCC(Cc2ccccc2)N(CC2CCCCC2)C1=O` (stereo unspecified) gave E coli growth-2 0.69.
For Cc1ccc(Sc2ncccc2C=NO)cc1 the results were E coli growth-2 0.67.
`CN(C)C(=O)N1CCC(C(=O)NCc2ccc(F)cc2)CC1` gave phage Ecoli inh 46*, E coli growth-1 -1, E coli growth-2 0.73, Tat export inh -7, AddAB inh 1, RecBCD conf -3, Ecoli viability -2 and AddAB counter -2.
O=C1CCC(c2ccccc2)=NN1 was read as phage Ecoli inh 0, E coli growth-1 -2, E coli growth-2 0.7, Tat export inh -5 and AddAB inh 2.
Screening CCC(NC(=O)Nc1nnc(C(F)(F)F)s1)(C(F)(F)F)C(F)(F)F returned phage Ecoli inh 12*, E coli growth-1 9, E coli growth-2 0.61, Tat export inh -21, AddAB inh 5, RecBCD conf 10, Ecoli viability 10 and AddAB counter 9.
Screening CC(=NNc1cc(C)c2cc(C)ccc2n1)c1ccccn1 returned phage Ecoli inh 17*, RecBCD conf 1, Ecoli viability 1 and AddAB counter 3.
`Fc1ccc(NC(=S)Nc2ccccc2OC(F)F)cc1Cl` gave phage Ecoli inh 13*, E coli growth-1 2, E coli growth-2 0.6, Tat export inh 4, AddAB inh 5, RecBCD conf 5, Ecoli viability 7 and AddAB counter 9.
Screening O=[N+]([O-])c1ccc(N/N=C/c2ccc(O)c(O)c2O)c(S(=O)(=O)N2CCOCC2)c1 returned phage Ecoli inh 11*, Tat export inh 5, RecBCD conf 9, Ecoli viability 10 and AddAB counter 11.
For O=C(NNC(=O)c1cc2ccccc2cc1O)Nc1ccc(F)cc1F the results were phage Ecoli inh 11*, E coli growth-1 8, E coli growth-2 0.71, Tat export inh 1, AddAB inh 12, RecBCD conf 2, Ecoli viability 5 and AddAB counter 2.
CCN1C(=O)C2C(c3ccccc3)N3C(=O)N(c4cccc(F)c4)C(=O)[C@@]3(CC(C)C)C2C1=O (stereo partly specified) was read as E coli growth-2 0.7.
For CCc1nnc(NN=Cc2ccc(N3CCC(C)CC3)c([N+](=O)[O-])c2)n1N the results were E coli growth-2 0.71.
